# Test results reported in PubChem BioAssay.
# For some of these results: Potency and affinity values are given separately. The source made the active and inactive calls. Unless noted, how the calls were made is not given here.
# Assays:
# [1] = target: Cell division control protein 42 homolog (Homo sapiens) (UniProt P60953); assay: inhibition of fluorescent GTP binding to constitutively active Cdc42 – biochemical, multiplex bead flow cytometry, Bodipy-FL-GTP, dose response (AID 1333;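 active means fitted half-maximal concentration within the tested dose range, moderate curve steepness, a statistically real signal drop, and little compound fluorescence or tag-binding interference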)
# Sequence of Cell division control protein 42 homolog (Homo sapiens) (P60953 whole entry, looked up): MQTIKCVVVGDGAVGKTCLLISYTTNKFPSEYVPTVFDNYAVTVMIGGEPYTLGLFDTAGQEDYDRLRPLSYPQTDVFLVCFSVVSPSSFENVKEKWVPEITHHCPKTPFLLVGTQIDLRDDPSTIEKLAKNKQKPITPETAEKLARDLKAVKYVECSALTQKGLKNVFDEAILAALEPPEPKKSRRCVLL
# [2] = target: Cell division control protein 42 homolog (Homo sapiens) (UniProt P60953); assay: inhibition of fluorescent GTP binding to wildtype Cdc42 – biochemical, multiplex bead flow cytometry, Bodipy-FL-GTP, dose response (AID 1334;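 active means fitted half-maximal concentration within the tested range, moderate curve steepness, significant signal drop, and little compound fluorescence or bead-linkage interference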); settings: bead-based flow cytometry, Bodipy-FL-GTP binding to GST-Cdc42; at 100 µM (top of the series) unless noted
# [3] = target: GTPase HRas (Homo sapiens) (UniProt P01112); assay: Ras wt fluorescent GTP loading blockade – biochemical, wildtype, multiplex bead flow cytometry, dose response (AID 1335;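 active means fitted half-maximal concentration within 10 nM to 100 µM, steepness 0.5 to 2, significant signal drop, low assay interference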); settings: bead-based flow cytometry, Bodipy-GTP binding to GST-Ras; at 100 µM (top of the series) unless noted
# Sequence of GTPase HRas (Homo sapiens) (P01112 whole entry, looked up): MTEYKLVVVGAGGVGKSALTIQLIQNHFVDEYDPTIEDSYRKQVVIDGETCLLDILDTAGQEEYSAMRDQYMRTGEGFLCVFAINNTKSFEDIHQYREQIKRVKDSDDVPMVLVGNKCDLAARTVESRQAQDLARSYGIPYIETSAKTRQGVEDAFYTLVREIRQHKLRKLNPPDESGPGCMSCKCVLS
# [4] = system: Ras-related protein Rab-7a (dog), GTP binding; assay: blockers of fluorescent GTP binding to Rab7 – biochemical, wildtype, multiplex bead flow cytometry, dose response (AID 1336)
# [5] = target: Ras-related C3 botulinum toxin substrate 1 (Homo sapiens) (UniProt P63000); assay: inhibition of wildtype Rac1 nucleotide loading – biochemical, multiplex bead flow cytometry, dose response (AID 1340;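 active means dose curve with midpoint inside tested range, moderate steepness, plateau gap beyond fit error, low compound glow and bead-link interference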); settings: GST-Rac1 beads, Bodipy-FL-GTP binding; at 100 µM (top of the series) unless noted
# [6] = target: GTPase HRas (Homo sapiens) (UniProt P01112); assay: blockade of GTP loading onto mutant Ras – biochemical, activated mutant, multiplex bead flow cytometry, dose response (AID 1341;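 active means dose-response curve with midpoint inside the tested range, moderate steepness, significant amplitude and little compound fluorescence or bead-attachment interference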;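 further: GST-tagged constitutively activated Ras mutant immobilized on beads and multiplexed with other GTPases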)
# [7] = reduced mouse 2C T cell binding to pMHC/ICAM-1 vesicles – MLPCN validation set, flow cytometry, LFA-1/ICAM-1 modulator project, pilot screen (AID 2523;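 active means response below a set limit, under 55% cells CD8-positive and vesicle-bound, and CD8 cells' 90th-percentile brightness under 279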;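 on vesicle binding response: mean PE anti-B7-1 fluorescence of CD8+ cells relative to row control; 100% = QL9-loaded vesicles with DMSO vehicle in the same plate row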); settings: 2C mouse CD8+ T cells, at 7 µM, stronger effect = lower value; double positive events: measured here: CD8+/vesicle+ event percentage
# [8] = calorie-restriction mimetic ROS inhibitors, yeast – validation compound set, pilot screen (AID 2706;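 active means superoxide response below 65% of plate, a cut near 3 SD across the whole screen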;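 further: yeast exposed to compound for one week at 30 degrees C before staining; 100% = mean of all compound wells on the same plate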); settings: S. cerevisiae aging, superoxide DHE fluorescence; at 10 µM; stronger effect = lower value
# [9] = target: Beta-adrenergic receptor kinase 1 (Homo sapiens) (UniProt P25098); assay: GRK2 binders displacing RNA aptamer, biochemical, validation, human GRK2, bead flow cytometry (AID 488806;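 active means aptamer binding inhibition above 30%, about 3 SD of noise from non-fluorescent compounds; inactive means inhibition at or below 30%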); settings: bead-bound GRK2, FAM-aptamer displacement, at 10 µM, stronger effect = higher value
# Sequence of Beta-adrenergic receptor kinase 1 (Homo sapiens) (P25098 whole entry, looked up): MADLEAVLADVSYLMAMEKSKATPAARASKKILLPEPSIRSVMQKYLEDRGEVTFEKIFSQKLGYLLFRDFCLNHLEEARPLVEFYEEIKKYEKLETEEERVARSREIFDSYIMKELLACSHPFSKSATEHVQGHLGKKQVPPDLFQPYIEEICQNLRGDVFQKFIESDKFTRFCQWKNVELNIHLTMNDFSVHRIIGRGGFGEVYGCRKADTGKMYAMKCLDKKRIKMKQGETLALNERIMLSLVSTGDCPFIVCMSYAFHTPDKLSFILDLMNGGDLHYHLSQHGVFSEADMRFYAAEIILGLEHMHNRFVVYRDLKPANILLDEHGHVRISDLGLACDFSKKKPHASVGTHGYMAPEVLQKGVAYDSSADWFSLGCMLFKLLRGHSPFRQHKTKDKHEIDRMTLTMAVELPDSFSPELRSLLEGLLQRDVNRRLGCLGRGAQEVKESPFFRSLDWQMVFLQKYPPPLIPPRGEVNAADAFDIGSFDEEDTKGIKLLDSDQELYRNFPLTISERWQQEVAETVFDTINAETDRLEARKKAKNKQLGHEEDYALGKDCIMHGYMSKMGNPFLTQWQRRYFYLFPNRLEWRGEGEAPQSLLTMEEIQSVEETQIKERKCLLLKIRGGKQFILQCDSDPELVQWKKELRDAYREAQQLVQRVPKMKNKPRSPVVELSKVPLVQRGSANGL
# [10] = target: Beta-2 adrenergic receptor (Homo sapiens) (UniProt P07550); assay: agonist-induced loss of surface beta2AR – cell-based, FAP fluorogen, flow cytometry, validation set, pilot screen (AID 504459;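 active means percent response above 42, roughly 3 SD of non-fluorescent test compounds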;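 further: agonist-driven loss of surface beta2AR via internalization measured by FAP dye flow cytometry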); settings: Am2.2-beta2AR cells, at 10 µM, stronger effect = higher value
# Sequence of Beta-2 adrenergic receptor (Homo sapiens) (P07550 whole entry, looked up): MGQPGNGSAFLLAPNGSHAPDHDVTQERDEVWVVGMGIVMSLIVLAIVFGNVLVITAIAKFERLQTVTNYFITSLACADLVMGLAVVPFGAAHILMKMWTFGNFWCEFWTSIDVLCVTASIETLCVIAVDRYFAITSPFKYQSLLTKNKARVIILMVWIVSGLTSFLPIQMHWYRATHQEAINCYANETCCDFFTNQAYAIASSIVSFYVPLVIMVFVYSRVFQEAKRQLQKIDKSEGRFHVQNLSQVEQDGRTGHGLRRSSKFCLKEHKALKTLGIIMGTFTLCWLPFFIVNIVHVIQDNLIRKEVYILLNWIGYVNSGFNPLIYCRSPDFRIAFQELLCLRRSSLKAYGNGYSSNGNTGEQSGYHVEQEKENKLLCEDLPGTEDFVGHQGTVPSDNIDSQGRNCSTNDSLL
# [11] = target: AP-2 complex subunit beta (Homo sapiens) (UniProt P63010); assay: beta-arrestin/AP2 interaction blockers – biochemical, validation set, GST-AP2 beads, flow cytometry, pilot screen (AID 504541;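 active means inhibition above 54%, about 3 SD of non-fluorescent compounds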;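 further: AP2 carries R879A mutation and is captured from E. coli lysate; bead-bound FITC arrestin peptide fluorescence measuring arrestin peptide binding to AP2; 0% = DMSO wells and 100% = excess unlabeled arrestin peptide control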); settings: FITC arrestin peptide, at 10 µM, stronger effect = higher value, AP2 beta2 appendage fragment, R879A mutant
# Sequence of AP-2 complex subunit beta (Homo sapiens) (P63010 whole entry, looked up, the tested form may be a part, one chain of several): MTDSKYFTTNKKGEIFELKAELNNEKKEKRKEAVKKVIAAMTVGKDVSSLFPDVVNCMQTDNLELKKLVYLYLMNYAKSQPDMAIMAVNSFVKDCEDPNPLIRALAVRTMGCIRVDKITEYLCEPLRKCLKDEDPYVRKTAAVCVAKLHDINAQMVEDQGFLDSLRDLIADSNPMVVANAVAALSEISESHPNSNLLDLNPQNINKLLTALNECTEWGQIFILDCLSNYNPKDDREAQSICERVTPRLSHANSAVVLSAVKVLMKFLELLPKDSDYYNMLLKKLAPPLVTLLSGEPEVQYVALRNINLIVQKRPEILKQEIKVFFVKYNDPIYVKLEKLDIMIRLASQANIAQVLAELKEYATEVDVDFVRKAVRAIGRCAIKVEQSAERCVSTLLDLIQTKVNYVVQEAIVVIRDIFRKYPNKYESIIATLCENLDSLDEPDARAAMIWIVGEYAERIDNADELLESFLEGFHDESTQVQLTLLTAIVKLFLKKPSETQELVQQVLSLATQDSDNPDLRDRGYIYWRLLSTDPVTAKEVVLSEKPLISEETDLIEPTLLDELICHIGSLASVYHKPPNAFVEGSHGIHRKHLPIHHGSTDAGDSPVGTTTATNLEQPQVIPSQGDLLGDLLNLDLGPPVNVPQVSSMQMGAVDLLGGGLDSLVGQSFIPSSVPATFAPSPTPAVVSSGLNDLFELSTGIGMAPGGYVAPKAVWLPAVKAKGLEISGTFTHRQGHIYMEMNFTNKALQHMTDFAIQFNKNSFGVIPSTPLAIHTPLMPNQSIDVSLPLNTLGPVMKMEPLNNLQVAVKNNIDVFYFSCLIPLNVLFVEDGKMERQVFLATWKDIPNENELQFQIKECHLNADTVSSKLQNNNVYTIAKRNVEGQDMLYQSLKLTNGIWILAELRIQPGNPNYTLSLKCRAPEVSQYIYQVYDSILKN
# [12] = cytosolic pH regulators acting via V-ATPase – S. cerevisiae, pHLuorin, HTS validation (AID 504600; in the data active means response above about 15%;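 further: plate controls were DMSO for no effect and reference compound for full effect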); settings: V-ATPase proton transport, at 10 µM, stronger effect = higher value
# [13] = system: anti-desmoglein-3 scFv antibody binding to human DSG3; assay: blockers of pathogenic pemphigus antibody–desmoglein-3 binding – biochemical, validation compound set, bead-based, flow cytometry, pilot screen (AID 588368;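 active means binding below the plate cutoff, the plate median minus 3 SD, with a reading above zero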;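 further: signal is the median channel fluorescence of bead-bound GFP antibody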); settings: Protein G beads, DSG3-Fc, scFv-GFP binding, at 10 µM, stronger effect = lower value
# [14] = Nile Red efflux blockade in pump-expressing yeast – validation compound set, multiplex, phenotypic, pilot screen (AID 588506;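 active means efflux inhibition above 0.42, the validation set average plus 4 SD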;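 further: Nile Red retained in cells so higher fluorescence means more efflux inhibition; 0 = negative control wells and 1 = enniatin B 25 µM full block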); settings: S. cerevisiae pump-expressing triplex, Nile Red efflux flow cytometry; at 10 µM; stronger effect = higher value; the pumps come from Candida albicans
# [15] = target: ATP-binding cassette sub-family B member 6 (Homo sapiens) (UniProt Q9NP58); assay: blockers of ABCB6-driven porphyrin uptake – K562-ABCB6 cells, flow cytometry, validation set, pilot screen (AID 588550;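 active means inhibition above the screen-wide mean plus 3 SD, about 51%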;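 further: 0% = DMSO wells and 100% = benzethonium chloride 70 µM positive control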); settings: K562-ABCB6 porphyrin accumulation, 1 h, at 10 µM, stronger effect = higher value
# Sequence of ATP-binding cassette sub-family B member 6 (Homo sapiens) (Q9NP58 whole entry, looked up): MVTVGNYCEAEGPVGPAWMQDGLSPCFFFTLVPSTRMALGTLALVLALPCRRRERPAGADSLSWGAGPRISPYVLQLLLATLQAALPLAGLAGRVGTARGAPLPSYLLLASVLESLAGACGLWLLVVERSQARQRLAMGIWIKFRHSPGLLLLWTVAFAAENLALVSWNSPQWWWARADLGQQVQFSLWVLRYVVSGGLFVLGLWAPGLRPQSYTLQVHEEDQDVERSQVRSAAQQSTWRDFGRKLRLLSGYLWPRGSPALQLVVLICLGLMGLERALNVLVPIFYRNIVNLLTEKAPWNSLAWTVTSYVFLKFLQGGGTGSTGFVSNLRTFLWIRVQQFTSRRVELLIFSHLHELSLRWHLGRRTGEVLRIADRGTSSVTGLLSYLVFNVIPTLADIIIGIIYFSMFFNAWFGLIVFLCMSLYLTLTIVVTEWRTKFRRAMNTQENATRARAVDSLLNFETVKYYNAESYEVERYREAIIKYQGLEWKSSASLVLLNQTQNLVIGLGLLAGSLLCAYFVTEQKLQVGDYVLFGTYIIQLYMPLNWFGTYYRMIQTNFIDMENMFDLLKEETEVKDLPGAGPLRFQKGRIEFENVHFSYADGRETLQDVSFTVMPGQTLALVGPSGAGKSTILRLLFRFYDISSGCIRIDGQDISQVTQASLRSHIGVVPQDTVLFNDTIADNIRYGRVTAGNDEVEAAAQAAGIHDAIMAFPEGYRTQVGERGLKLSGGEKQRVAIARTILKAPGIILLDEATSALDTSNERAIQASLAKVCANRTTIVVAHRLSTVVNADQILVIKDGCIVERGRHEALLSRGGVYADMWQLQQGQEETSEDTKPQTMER
# [16] = AML differentiation inducers, ER-HoxA9 marrow cells – cell-based, GFP/MAC1 double positive, flow cytometry, validation set, primary screen (AID 588685;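 active means differentiation response of at least 50%, scaled between solvent and reference control, from cells with both markers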;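 further: compound exposure lasts four days before antibody staining and flow analysis; 0% = DMSO wells and 100% = 5 µM fulvestrant positive control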); settings: stronger effect = higher value, normalized: vehicle 0, fulvestrant 100
smiles,measurement,setting,value
CCN1/C(=C/C=C/C=C/c2sc3ccccc3[n+]2CC)Sc2ccccc21,outcome,[1],inactive
same,"fluorescence, percent of control (lower = inhibition)",[2],1.8%
same,"GTP binding, percent of control",[3],2%
same,"GTP binding, % of control",[4],4.4% [at 3.7 µM] (inactive)
same,"GTP binding signal, raw median fluorescence (lower = inhibition) (MCF (arbitrary fluorescence units))",[5],1.8
same,outcome,[6],inactive
same,double positive events,[7],81.6%
same,vesicle binding response,[7],109% (inactive)
same,superoxide response (% of plate),[8],89.6% (inactive)
same,aptamer binding inhibition,[9],39% (active)
same,response,[10],-16.6% (inactive)
same,inhibition,[11],75.8% (active)
same,response,[12],-3.07% (inactive)
same,binding (% of control),[13],121% (inactive)
same,efflux inhibition (fraction of control),[14],0.73 (active)
same,inhibition,[15],10% (inactive)
same,differentiation response,[16],7.37% (inactive)
COc1ccccc1NCc1sc(C(=O)O)cc1C,outcome,[1],inactive
same,"fluorescence, percent of control (lower = inhibition)",[2],64.9%
same,"GTP binding, percent of control",[3],86.4%
same,outcome,[4],inactive
same,outcome,[6],inactive
COc1ccc(Cl)cc1NCc1sc(C(=O)O)cc1C,outcome,[1],inactive
same,"fluorescence, percent of control (lower = inhibition)",[2],62.5%
same,"GTP binding, percent of control",[3],84.3%
same,outcome,[4],inactive
same,outcome,[6],inactive
CCOC(=O)Cn1nnnc1C(C(C)C)N(Cc1cccs1)Cc1cc2cc(C)ccc2[nH]c1=O (centres undefined),outcome,[1],inactive
same,"GTP binding, percent of control",[3],181%
same,outcome,[4],inactive
same,"GTP binding signal, raw median fluorescence (lower = inhibition) (MCF (arbitrary fluorescence units))",[5],181
same,outcome,[6],inactive
O=C(O)CCN1C(=O)/C(=C/c2ccc(-c3nc4ccccc4s3)o2)SC1=S,outcome,[1],inactive
same,"fluorescence, percent of control (lower = inhibition)",[2],32.8%
same,"GTP binding, percent of control",[3],53.9%
same,outcome,[4],inactive
same,outcome,[6],inactive
O=C(O)/C=C/c1cn(Cc2ccccc2)nc1-c1ccc(Cl)cc1,outcome,[1],inactive
same,"fluorescence, percent of control (lower = inhibition)",[2],34.9%
same,"GTP binding, percent of control",[3],84.9%
same,outcome,[4],inactive
same,outcome,[6],inactive
S=C(Nc1ccc(Oc2ccccc2)cc1)NC1CCCCC1,outcome,[1],inactive
same,"GTP binding, percent of control",[3],62.2%
same,outcome,[4],inactive
same,"GTP binding signal, raw median fluorescence (lower = inhibition) (MCF (arbitrary fluorescence units))",[5],205
same,outcome,[6],inactive
Cc1cc(C(=O)O)sc1CNCc1ccccc1Cl,outcome,[1],inactive
same,"fluorescence, percent of control (lower = inhibition)",[2],60.4%
same,"GTP binding signal, raw median fluorescence (lower = inhibition) (MCF (arbitrary fluorescence units))",[5],33.9
Cc1ccc(C)c(OCCn2cc(C(=O)O)c3ccccc32)c1,"fluorescence, percent of control (lower = inhibition)",[2],47.5%
same,"GTP binding, percent of control",[3],91.6%
same,outcome,[4],inactive
same,"GTP binding signal, raw median fluorescence (lower = inhibition) (MCF (arbitrary fluorescence units))",[5],304
same,outcome,[6],inactive
CCn1nc(C(=O)OCC(=O)c2cc(C)n(Cc3cccs3)c2C)c2ccccc2c1=O,outcome,[1],inactive
same,"fluorescence, percent of control (lower = inhibition)",[2],46.9%
same,"GTP binding, percent of control",[3],64.2%
same,outcome,[4],inactive
same,outcome,[6],inactive
Cc1sc2nc3ccc(NCc4ccco4)nn3c(=O)c2c1C,outcome,[1],inactive
same,"GTP binding, percent of control",[3],57.4%
same,outcome,[4],inactive
same,outcome,[6],inactive
CC(C)Oc1ccc(/C=N/NC(=O)c2ccc(N(Cc3ccccc3)S(C)(=O)=O)cc2)cc1,outcome,[1],inactive
same,"fluorescence, percent of control (lower = inhibition)",[2],43.8%
same,"GTP binding, percent of control",[3],57.5%
same,outcome,[4],inactive
same,outcome,[6],inactive
O=C(Nc1ccccc1)C1=C(c2ccccc2)S(=O)(=O)CCS1(=O)=O,"fluorescence, percent of control (lower = inhibition)",[2],21.5%
same,"GTP binding, percent of control",[3],72.8%
same,outcome,[4],inactive
same,"GTP binding signal, raw median fluorescence (lower = inhibition) (MCF (arbitrary fluorescence units))",[5],217
same,outcome,[6],inactive
Cc1cccc(-n2nc(CC#N)c(C#N)c2N)c1,outcome,[1],inactive
same,"fluorescence, percent of control (lower = inhibition)",[2],33.5%
same,"GTP binding, percent of control",[3],74.8%
same,outcome,[4],inactive
same,outcome,[6],inactive
